# Measured values as given in PubChem BioAssay (NCATS).
# Results filed as inconclusive are left out. Values without a mark were called inactive. Activity calls are given as the source filed them. Calls come from the whole dose curve; as a rule, active = well fitted curve in the direction sought with a large enough effect; inconclusive = small, poorly fitted or top-dose-only effect, or another doubt; inactive = no such curve, though single readings can be large; an effect the other way counts as inactive or inconclusive.
# Molecular target: Calcium and integrin-binding protein 1 (Homo sapiens) (UniProt Q99828)
# Experiment: Validation qHTS for Identification of Calcium Integrin Binding protein 1 (CIB1) Competitor (AID 1508618)
# Details: CIB1-GST / FITC-alphaIIb peptide fluorescence polarization; series mostly up to 114 µM; activity change, negative = inhibition: at the top concentration
# Outline: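 CIB1-GST (1 uM final) in 5 mM HEPES pH 7.4, 125 mM NaCl, 5 mM CaCl2, 0.01% Tween20 was preincubated 15 min at room temperature with compound (up to 114 uM), then FITC-alphaIIb peptide (100 nM) added for 15 min; fluorescence polarization read.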
# % is set by controls: 0 for no effect and ±100 for the full control effect.
# Chain of Calcium and integrin-binding protein 1 (Homo sapiens) (Q99828 whole entry, looked up): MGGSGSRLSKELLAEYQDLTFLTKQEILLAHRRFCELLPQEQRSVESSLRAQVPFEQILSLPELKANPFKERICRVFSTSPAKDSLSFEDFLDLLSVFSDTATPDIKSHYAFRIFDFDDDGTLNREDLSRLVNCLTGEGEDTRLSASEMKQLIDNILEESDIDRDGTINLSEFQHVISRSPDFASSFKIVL
row,SMILES,"activity change, negative = inhibition [%]"
1,O=C(O)c1cc2cc(F)ccc2[nH]1,-3.12
2,C=CC[C@H](N)C(=O)O,5.68
3,NC/C=C\C(=O)O,0.0709
4,NC(=O)c1ccccc1,3.92
5,c1ccc2nc(C3=NCCN3)ccc2c1,3.94
6,COc1cc(CNC(=O)CCCCCCC(C)C)ccc1O,2.59
7,Cn1cc(C(F)(F)F)nc1-c1ccc(OCC(O)CNCCOc2ccc(O)c(C(N)=O)c2)cc1 (configuration not stated),21.7
8,CC[N+](CC)(CC)CC(=O)Nc1c(C)cccc1C,12
9,O=C(O)C1CN(CCCP(=O)(O)O)CCN1 (configuration not stated),2.2
10,CC1CCN(CC[C@H]2CCCN2S(=O)(=O)c2cccc(O)c2)CC1,5.61
11,CN(CC[C@@H](Oc1ccc(C(F)(F)F)cc1)c1ccccc1)CC(=O)O,4.25
12,c1ccc(C(NCc2cccnc2)(c2ccccc2)c2ccccc2)cc1,-2.24
13,CCCN(CCc1ccccc1)C1CCc2c(O)cccc2C1 (configuration not stated),11
14,CC[C@@H]1Cc2cc(O)ccc2C2=C1c1ccc(O)cc1C[C@H]2CC,-7.56
15,O=c1ccn([C@@H]2O[C@H](COP(=O)(O)OP(=O)(O)O)[C@@H](O)[C@H]2O)c(=O)[nH]1,5.66
16,COc1cc([C@@H]2c3cc4c(cc3[C@H](O)C3COC(=O)[C@@H]32)OCO4)cc(OC)c1OC (some centres not stated),6.78

# Tested on: not listed separately
# Experiment: Primary qHTS for small molecule stabilizers of the endoplasmic reticulum resident proteome: Secreted ER Calcium Modulated Protein (SERCaMP) assay (AID 1508630)
# Details: SH-SY5Y GLuc-SERCaMP (Gaussia luciferase released on ER calcium loss) secretion, thapsigargin, luminescence; series mostly up to 38.4 µM; activity change, negative = inhibition: at the top concentration
# Outline: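 The SH-SY5Y reporter protocol was run at 3 concentrations up to 38.3 uM (primary) or 11 concentrations (follow-up): 16 h compound, 100 nM thapsigargin for 4 h, then extracellular luciferase luminescence.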
SMILES,"activity change, negative = inhibition [%]",Potency
CN(C)C(=O)/N=N/C(=O)N(C)C,-26.7,
Cc1cccc(C(=O)NCN2CCN(c3ccccc3C#N)CC2)c1,,inactive
CSC(=N)N,-7.48,
COc1ccc2c(c1)c(CC(=O)O)c(C)n2C(=O)c1ccccc1,14.4,
COc1ccc2c(c1)CCC1C2CC[C@@]2(C)C1CC[C@@H]2NCCCCCCN1C(=O)C=CC1=O (some centres not stated),-25.6,
O=C(O)c1cccnc1C(=O)O,,inactive
Cc1cc2c(cc1Cl)N(C(=O)Nc1ccnc3ccccc13)CC2,3.41,
Nn1nnc2ccccc21,-27.6,
O=C(O)C1=CCCN(CCON=C(c2ccccc2)c2ccccc2)C1,,inactive
N[C@H]1CONC1=O,-7.3,
N[C@@H](CS(=O)O)C(=O)O,,inactive
O=C(OCCN1CCOCC1)C1(c2ccccc2)CCCCC1,,inactive
C#CCn1c(=O)c2c(ncn2C)n(C)c1=O,,inactive
CNc1cc(NS(=O)(=O)c2ccc(N)cc2)nc(NC)n1,,inactive
CCC(=O)N1CCN(C(=O)c2ccccc2)CC1,-15.4,
CC(=O)[C@H]1CCC2C3CC=C4C[C@@H](OS(=O)(=O)O)CC[C@]4(C)C3CC[C@@]21C (some centres not stated),3.34,
COc1cc(CC(=O)O)ccc1O,,inactive
N[C@H](C(=O)O)c1cc(O)cc(O)c1,,inactive
CCCCCC[C@@H]([C@@H](C)O)n1cnc2c(N)ncnc21,,inactive

SMILES,"activity change, negative = inhibition [%]",Potency
OC1(c2ccc(Cl)cc2)CCN(Cc2c[nH]c3ccccc23)CC1,,inactive
CC(C)[C@@H]1CC[C@@H](C)C[C@@H]1P(=O)(c1ccccc1)c1ccccc1,-21.6,
NC[C@@H]1O[C@H](c2ccccc2)Cc2c1ccc(O)c2O,,inactive
O=C(O)c1cc2cc(F)ccc2[nH]1,-9.7,
C=CC[C@H](N)C(=O)O,-29.5,
NC/C=C\C(=O)O,,inactive
NC(=O)c1ccccc1,-33.7,
c1ccc2nc(C3=NCCN3)ccc2c1,,inactive
COc1cc(CNC(=O)CCCCCCC(C)C)ccc1O,-28.6,
Cn1cc(C(F)(F)F)nc1-c1ccc(OCC(O)CNCCOc2ccc(O)c(C(N)=O)c2)cc1 (configuration not stated),,inactive
CC[N+](CC)(CC)CC(=O)Nc1c(C)cccc1C,,inactive
O=C(O)C1CN(CCCP(=O)(O)O)CCN1 (configuration not stated),15.1,
CC1CCN(CC[C@H]2CCCN2S(=O)(=O)c2cccc(O)c2)CC1,,inactive
CN(CC[C@@H](Oc1ccc(C(F)(F)F)cc1)c1ccccc1)CC(=O)O,-7.35,
c1ccc(C(NCc2cccnc2)(c2ccccc2)c2ccccc2)cc1,,inactive
CCCN(CCc1ccccc1)C1CCc2c(O)cccc2C1 (configuration not stated),4.75,
CC[C@@H]1Cc2cc(O)ccc2C2=C1c1ccc(O)cc1C[C@H]2CC,21.5,
O=c1ccn([C@@H]2O[C@H](COP(=O)(O)OP(=O)(O)O)[C@@H](O)[C@H]2O)c(=O)[nH]1,,inactive
COc1cc([C@@H]2c3cc4c(cc3[C@H](O)C3COC(=O)[C@@H]32)OCO4)cc(OC)c1OC (some centres not stated),62.9,

# Molecular target: Papain (Carica papaya) (UniProt P00784)
# Experiment: Primary qHTS assay for inhibitors of the protease papain (AID 1645873);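 note: papain turnover of Z-FR-AMC read as the AMC fluorescence gain over 10 min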; note: potency is the fitted concentration of half-maximal effect
# Details: papain Z-FR-AMC cleavage, AMC fluorescence; series mostly up to 49.8 µM; activity change, negative = inhibition: at the top concentration
# Chain of Papain (Carica papaya) (P00784 whole entry, looked up): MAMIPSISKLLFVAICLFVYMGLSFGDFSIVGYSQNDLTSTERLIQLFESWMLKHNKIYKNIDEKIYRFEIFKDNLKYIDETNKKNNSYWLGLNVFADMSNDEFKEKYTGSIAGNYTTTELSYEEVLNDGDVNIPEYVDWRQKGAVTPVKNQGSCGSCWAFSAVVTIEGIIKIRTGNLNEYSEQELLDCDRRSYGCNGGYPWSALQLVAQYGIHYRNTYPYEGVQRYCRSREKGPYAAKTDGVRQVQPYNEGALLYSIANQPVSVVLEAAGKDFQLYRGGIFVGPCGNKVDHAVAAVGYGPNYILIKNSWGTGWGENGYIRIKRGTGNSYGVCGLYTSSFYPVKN
SMILES,"activity change, negative = inhibition [%]",Potency
CN(C)C(=O)/N=N/C(=O)N(C)C,34.7,
Cc1cccc(C(=O)NCN2CCN(c3ccccc3C#N)CC2)c1,-26.6,
CSC(=N)N,-0.27,
COc1ccc2c(c1)c(CC(=O)O)c(C)n2C(=O)c1ccccc1,-0.45,
COc1ccc2c(c1)CCC1C2CC[C@@]2(C)C1CC[C@@H]2NCCCCCCN1C(=O)C=CC1=O (some centres not stated),-9.27,
O=C(O)c1cccnc1C(=O)O,-3.15,
Cc1cc2c(cc1Cl)N(C(=O)Nc1ccnc3ccccc13)CC2,-4.95,
Nn1nnc2ccccc21,-5.13,
O=C(O)C1=CCCN(CCON=C(c2ccccc2)c2ccccc2)C1,0.09,
N[C@H]1CONC1=O,-13.8,
N[C@@H](CS(=O)O)C(=O)O,7.47,
O=C(OCCN1CCOCC1)C1(c2ccccc2)CCCCC1,-7.65,
C#CCn1c(=O)c2c(ncn2C)n(C)c1=O,-12.2,
CNc1cc(NS(=O)(=O)c2ccc(N)cc2)nc(NC)n1,-19.7,
CCC(=O)N1CCN(C(=O)c2ccccc2)CC1,8.01,
CC(=O)[C@H]1CCC2C3CC=C4C[C@@H](OS(=O)(=O)O)CC[C@]4(C)C3CC[C@@]21C (some centres not stated),,28.2 µM (active)
COc1cc(CC(=O)O)ccc1O,-4.59,
N[C@H](C(=O)O)c1cc(O)cc(O)c1,-16.1,
CCCCCC[C@@H]([C@@H](C)O)n1cnc2c(N)ncnc21,31.5,

SMILES,"activity change, negative = inhibition [%]",Potency
OC1(c2ccc(Cl)cc2)CCN(Cc2c[nH]c3ccccc23)CC1,-8.55,
CC(C)[C@@H]1CC[C@@H](C)C[C@@H]1P(=O)(c1ccccc1)c1ccccc1,9.99,
NC[C@@H]1O[C@H](c2ccccc2)Cc2c1ccc(O)c2O,5.01,
O=C(O)c1cc2cc(F)ccc2[nH]1,2.43,
C=CC[C@H](N)C(=O)O,20.2,
NC/C=C\C(=O)O,-24,
NC(=O)c1ccccc1,21.2,
c1ccc2nc(C3=NCCN3)ccc2c1,-18.1,
COc1cc(CNC(=O)CCCCCCC(C)C)ccc1O,-14.9,
Cn1cc(C(F)(F)F)nc1-c1ccc(OCC(O)CNCCOc2ccc(O)c(C(N)=O)c2)cc1 (configuration not stated),-24.8,
CC[N+](CC)(CC)CC(=O)Nc1c(C)cccc1C,-7.65,
O=C(O)C1CN(CCCP(=O)(O)O)CCN1 (configuration not stated),-0.63,
CC1CCN(CC[C@H]2CCCN2S(=O)(=O)c2cccc(O)c2)CC1,-15.8,
CN(CC[C@@H](Oc1ccc(C(F)(F)F)cc1)c1ccccc1)CC(=O)O,10.9,
c1ccc(C(NCc2cccnc2)(c2ccccc2)c2ccccc2)cc1,0.27,
CCCN(CCc1ccccc1)C1CCc2c(O)cccc2C1 (configuration not stated),-1.35,
CC[C@@H]1Cc2cc(O)ccc2C2=C1c1ccc(O)cc1C[C@H]2CC,,5.01 µM (active)
O=c1ccn([C@@H]2O[C@H](COP(=O)(O)OP(=O)(O)O)[C@@H](O)[C@H]2O)c(=O)[nH]1,5.13,
COc1cc([C@@H]2c3cc4c(cc3[C@H](O)C3COC(=O)[C@@H]32)OCO4)cc(OC)c1OC (some centres not stated),-13.4,
